In PubChem BioAssay (NCI) one finds growth data, which are given here for 13 compounds.

Where “and” joins values, the source holds several entries; their conditions need not be identical. Equal values may be shown once. The panel holds about 83,000 compounds, 20% with a hit somewhere; the sample as a whole holds those more often.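 A percent growth of 40 corresponds to 60% growth inhibition; 0 means no net growth; -100 means all cells died. Active threshold: below 10.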 A number with no mark means an inactive call. Calls of active or inactive are those of the source. Where a SMILES comes first, the peptide text is derived from it.

Common to all, as to test: NCI-60 one-dose screen, 48 h (100 = growth as untreated, 0 = no growth, -100 = all killed)
For assay [1], the system named is NCI-H23 lung. The conditions noted are these: 10 µM unless noted.
Assay [2] deals with NCI-H226 lung. Particulars: 10 µM unless noted.
The subject of assay [3] is HOP-62 NSCLC. Particulars: 10 µM unless noted.
Assay [4] deals with NCI-H460 lung. The conditions noted are these: 10 µM unless noted.
The test system of assay [5] is HOP-92 NSCLC. Particulars: 10 µM.
Assay [6] deals with NCI-H522 lung. The conditions noted are these: 10 µM.
The subject of assay [7] is 786-0 renal. Particulars: 10 µM unless noted.
Assay [8] relates to COLO 205 colon. Particulars: 10 µM unless noted.
In assay [9] the test system is NCI-H322M lung. The conditions noted are these: 10 µM unless noted.
For assay [10], the system named is A549/ATCC NSCLC. Particulars: 10 µM unless noted.

As for `CCOC(=O)c1c(C)cc(=O)oc1C`, the growth in assay [1] is 101%; in assay [2], 96.8%; in assay [3], 97.2%; in [4], 110%; in assay [5] it was 80.7%; in [6], 115%. Moreover, the values for the growth in assay [7] and in assay [8] were 103% and 116%, respectively.
`O=C(O)CCCl`: the growth in assay [1] is 108%; in assay [2], 95.6%; in assay [9] it was 102%; in assay [3], 105%; in [4], 106%; in assay [5], 78.4%. The growth is 112% in [6], 104% in assay [10], 120% in [7] and 119% in assay [8].
In the case of `C#CCOC(=O)Nc1ccccc1`, the growth in [1] was 98.9%; in assay [2] it was 108%; in [3], 113%; in assay [4] it was 103%; in [5] it was 102%; in assay [6] it was 101%. Also, the growth in assay [10] was 97.4%; in [7], 94.7%; in assay [8], 106%.
Regarding `CCCCOC(=O)/C=C\C(=O)NC(N)=O`, the growth in assay [1] was 85.7%; in assay [2] it was 96.6%; in assay [3], 95.1%; in assay [4], 101%; in assay [6], -30.6% (active); in assay [10], 95.8%. For the same compound, the growth in [7] was 97.4%; in [8], 87.7%.
With `Cc1cc(-c2cc(C)c(O)c(C)c2)cc(C)c1O`, the growth is 87.3% in assay [1]; 96.2% in [2]; 73.9% in [3]; 102% in [4]; 77.1% in [5]; 63.3% in [6]. Besides, the growth in assay [10] was 90.2%; in assay [8] it was 115%.
As to `Nc1nc(N)c2[nH]cnc2n1`, the growth is 88.6% in assay [1]; 102% in assay [2]; 88.7% in [3]; 96.2% in [4]; 78.5% in assay [5]; 50.6% in [6]. Also, the figures for the growth in assay [10], in assay [7] and in [8] were 80.2%, 91.8% and 97.6%, respectively.
For `CCCCOc1ccc(Nc2cc(Cl)ccc2C(=O)O)cn1`, the growth in assay [1] is 103% and 92.9%; in assay [2], 109% and 97.5%; in assay [9], 110% and 105%; in assay [3], 88.4% and 90%; in [4], 104% and 99%; in assay [5] it was 74.8%. Also, the growth was 46.4% and 98.2% in [6]; 96.5% and 98.1% in assay [10]; 92% in assay [7]; 119% and 103% in assay [8].
Take `CC1CCC(C(C)C)C(NNC(N)=O)C1` (stereo not given): the growth in [1] was 106%; in assay [2], 102%; in [9], 102%; in [3], 100%; in [4] it was 104%; in assay [5] it was 91.5%. The growth is 94.9% in [6], 89.7% in assay [10], 106% in [7] and 110% in assay [8].
For `N#CC(C#N)N=Nc1cc(Cl)ccc1Cl`, the growth is 106% in [1]; 104% in [2]; 104% in assay [3]; 102% in assay [4]; 89.8% in assay [6]; 98.4% in assay [10]. Further, the growth was 102% in [7] and 110% in assay [8].
As to `O=CN1CCCCC1`, the growth in assay [1] is 91.5%; in assay [9], 99.4%; in [3], 102%; in assay [4], 112%; in [5], 120%; in [6] it was 104%. Moreover, the growth in [10] was 122%; in assay [7], 102%; in assay [8] it was 136%.
For the compound `Fc1ccc([I+]c2ccc(F)cc2)cc1`, the growth in [1] is 53.7%; in assay [2], 71.8%; in assay [3] it was 78.7%; in assay [4], 86.1%; in [5], 67.8%; in assay [6], 68.8%. The values for the growth in assay [10] and in assay [8] were 80.9% and 62.2%, respectively.
`Cc1ccc(=O)[nH]n1`: the growth in assay [1] was 97.8% and 98.7%; in assay [2], 102% and 100%; in assay [3] it was 110% and 91.9%; in [4], 105% and 107%; in [5], 85.1%; in assay [6], 108% and 96.2%. In addition, the growth was 102% and 91.4% in [10]; 111% in assay [7]; 111% and 115% in assay [8].
Consider `NC(Cc1ccccc1)C(=O)NC(Cc1ccccc1)C(=O)O` (stereo not drawn) (H-Phe-Phe-OH; configuration not given here), for which the growth in assay [1] is 97.1% and 105%; in assay [2], 95.6% and 93%; in assay [3], 91.1% and 100%; in assay [4], 104%; in assay [5], 97.6%; in assay [6] it was 87.3% and 99.4%. For the same compound, the growth in assay [10] was 90.2% and 101%; in assay [7], 111% and 104%; in assay [8], 107% and 110%.
